# D2 antagonist: antagonizes the human D2 dopamine receptor; P14416; HEK293 TREx D2 cells, calcium flux, dopamine EC80; inhibition, % at 10 µM; 2% of 340,000 active; AID 485344; in the data active = inhibition above about 30%; inactive = below that, where a call was filed; note: 0% is about no effect
# Target sequence (P14416 whole entry, looked up): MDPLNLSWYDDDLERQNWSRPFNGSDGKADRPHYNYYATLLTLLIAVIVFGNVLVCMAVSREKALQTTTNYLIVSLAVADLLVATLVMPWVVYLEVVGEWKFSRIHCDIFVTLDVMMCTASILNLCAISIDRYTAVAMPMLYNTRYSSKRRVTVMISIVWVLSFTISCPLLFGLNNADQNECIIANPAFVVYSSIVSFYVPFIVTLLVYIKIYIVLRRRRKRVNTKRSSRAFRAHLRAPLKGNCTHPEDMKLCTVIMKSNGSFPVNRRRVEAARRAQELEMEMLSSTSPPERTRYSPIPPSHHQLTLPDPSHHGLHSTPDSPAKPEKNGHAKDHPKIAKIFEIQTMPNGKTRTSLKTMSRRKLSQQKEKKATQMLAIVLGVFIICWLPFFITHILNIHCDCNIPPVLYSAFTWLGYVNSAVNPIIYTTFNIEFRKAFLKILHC
#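 Cells plated overnight at 30 C with tetracycline; no-wash calcium dye, 30–90 min RT; 10 s baseline; compound pinned; 180 s read; EC80 dopamine added; another 180 s read.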
# D2 PAM-1: D2 dopamine receptor (human) potentiation; potentiation, % at 10 µM; HEK293 T-REx D2, calcium flux, EC20 dopamine potentiation; P14416; 0.34% of 340,000 active;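 active = potentiation over 3 SD above the plate norm, cut at about 30% in these data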; note: 0% is about no effect
#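 Potentiation of an EC20 dopamine calcium response measured kinetically over 180 s, after a preceding 180 s compound-only read flagging agonists. Cells: inducible Hek293 Trex D2 line, 4000/well, cultured overnight at 30 C before dye loading.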
# D2 ag-1: activates the human D2 dopamine receptor | activation, % at 2 µM | HEK293 T-REx D2 cells, calcium flux agonist mode | P14416 | AID 485358 | 0.53% of 340,000 active;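 active = activation over 3 SD above normal in the single-dose calcium agonist read, cut at about 30% in these data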; note: 0% is about no effect
#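 HEK293 Trex D2 cells, tetracycline-induced, o/n 30 C 5% CO2; no-wash Ca dye, RT 30–90 min; 10-cycle baseline, 23 nl cpd added, kinetic Ca read 180 s; agonist hits = positive Ca response.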
# D2 ag-2: agonists of human D2 dopamine receptor (beta-arrestin) | P14416 | DiscoveRx PathHunter D2 beta-arrestin, luminescence, 90 min; 100% = 57 uM dopamine signal | activation, % (no concentration beside the values) | 0.084% of 360,000 active | AID 624465; in the data active = activation above about 40%
#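 Agonist mode: compounds alone added to overnight-plated D2 PathHunter cells for 90 min at 37 C, with 57 uM final dopamine (EC100) defining full response. Beta-arrestin recruitment detected by chemiluminescent reagent, read after 1 h at ambient temperature.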
# D2 PAM-2: positive allosteric modulators of human D2 dopamine receptor; P14416; DiscoveRx D2 beta-arrestin cells, luminescence, 90 min; 100% = 57 uM dopamine signal; potentiation, % (test concentration not listed); 0.23% of 360,000 active; AID 624464; in the data active = potentiation above about 50%
#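 PathHunter beta-arrestin assay in DiscoveRx D2 cells. Compounds were added with an EC20 of dopamine (50 nM final) for 90 min at 37 deg C. Luminescence was read 1 h after detection reagent, with 57 uM dopamine as the EC100 control.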
# The depositor's hits bear a star; . = no result given. This is a sample that favours compounds with a hit; in the whole collection about 2.4% have one here.
SMILES,D2 antagonist,D2 PAM-1,D2 ag-1,D2 ag-2,D2 PAM-2
Cc1nn(Cc2ccc([N+](=O)[O-])cc2)c(=O)n1-c1c(F)cccc1F,37*,-1,0,1,-8
O=C(NCc1ccc(Cl)cc1)C1CCCN(C(=O)c2ccc(Cl)cc2)C1 (stereo unspecified),38*,3,0,-1,-1
Cn1c(=NC(=O)COc2ccccc2)sc2cc(F)cc(F)c21,-5,2,1,-6,-7
COc1ccc(-c2csc(NC(=O)CN3C(=O)NC4(CCCC4)C3=O)n2)cc1,38*,-14,0,1,2
Cc1cccc(Nc2nc(N)nc(CN3CCN(c4ccccc4F)CC3)n2)c1,.,.,.,5,3
O=C(CCN1C(=O)/C(=C/c2ccc(F)cc2)SC1=S)NC1C=CS(=O)(=O)C1 (stereo unspecified),-9,56*,0,1,-8
COc1ccc(C(=O)C(C)OC(=O)c2sc(C)nc2C)cc1 (stereo unspecified),31*,23,0,2,-2
COc1ccc(C(=O)Nc2nnc(S(=O)(=O)N3CCCc4ccccc43)s2)cc1,.,.,3,.,.
CCc1[nH]nc(C(=O)N2CCCC(Nc3cccc(F)c3)C2)c1C (stereo unspecified),-15,11,0,3,75*
COc1ccc(CNc2nc(NCc3ccc(OC)cc3)c3[nH]cnc3n2)cc1,42*,4,0,6,18
CCC1CN(C(=O)N2CCC(C(=O)NCCc3ccc(OC)cc3OC)CC2)c2cc(C)ccc2O1 (stereo unspecified),.,16,1,.,.
CCn1c(=NC(=O)c2ccc(S(=O)(=O)N3CCCCC3)cc2)sc2cccc(OC)c21,.,14,0,.,.
CC1CN(CC(=O)Nc2ccc(Br)cn2)CC(C)O1 (stereo unspecified),-19,13,2,2,2
Cc1onc(-c2ccccc2)c1C(=O)OCC(=O)Nc1ccc(Cl)cc1,37*,-4,0,3,3
Cc1ccc(S(=O)(=O)N(C)c2ccc(C(=O)Nc3cccnc3)cc2)cc1,35*,-5,0,-1,-28
CCN(CC)C(=O)Cn1c(=O)cc(C)c2c(C)nn(-c3cccc(Cl)c3C)c21,.,2,0,.,.
Cc1ccc(-n2ncc3c(=O)[nH]c(SCC(=O)NCC4CCCO4)nc32)cc1 (stereo unspecified),.,.,.,0,-2
COc1ccc(Nc2nc(Cl)nc(Nc3ccc(OC)cc3OC)n2)c(OC)c1,51*,-6,0,6,-4
CC(NS(=O)(=O)c1ccc(OCC(=O)N2CCOCC2)cc1)c1ccccc1 (stereo unspecified),31*,8,0,-1,10
CCOc1nc(C)ccc1-c1noc(-c2ccccn2)n1,-8,12,2,-1,-20
Cc1ccc(Nc2nnc(C)c(=O)[nH]2)cc1,43*,-4,-3,4,-5
O=c1c2cccnc2n(Cc2ccc(Cl)cc2)c(=O)n1Cc1ccc(F)cc1,.,3,0,.,.
Cc1ccc(-n2nc(C)c3c(C(=O)NCc4ccc(F)cc4)cc(C)nc32)cc1,.,-2,0,.,.
Cc1ccc2[nH]c3c(N4CCN(Cc5ccccc5)CC4)ncnc3c2c1,39*,-18,1,5,-20
CCCCNCC1CCCO1 (stereo unspecified),70*,-21,0,-3,-7
SMILES,D2 antagonist,D2 PAM-1,D2 ag-1,D2 ag-2,D2 PAM-2
COC(=O)c1ccccc1NC(=O)c1cc2ccccc2o1,15,13,0,-1,-3
COc1ccc(Cl)cc1Nc1nc(C)cc(=O)[nH]1,74*,-28,0,2,-33
Cc1ccc(N(CC(=O)Nc2ccc(Br)cc2)S(=O)(=O)c2cccs2)cc1,.,16,1,.,.
Cc1ccc(CSc2nc3ccc(NC(=O)C(C)C)cc3s2)cc1,.,-7,.,.,.
COc1cc2c(cc1OC)CN(C(=O)CSc1ccc(F)cc1)CC2,61*,-15,0,-1,6
CCN(CC(=O)NC)S(=O)(=O)c1ccc(Br)cc1,-1,34*,0,-3,-5
COc1ccc(/C=C2\SC(N)=NC2=O)cc1Br,-8,-2,0,2,0
COCCNc1nc(-c2ccccc2)nc2ccccc12,-6,8,1,7,-2
CC1CCc2nc(NC(=O)CN3CCN(c4ccccc4)CC3)sc2C1 (stereo unspecified),-6,9,1,-3,-5
O=C(CCN1CCc2ccccc2C1)Nc1ccc2c(c1)OCO2,59*,-26,0,-2,-39
COc1ccc(COCC(O)CN2CCCCC2)cc1OC (stereo unspecified),-15,1,-2,-2,-7
CCOC(=O)C1(CC2CC2)CCN(Cc2ccc3cccc(F)c3n2)CC1,65*,-21,0,2,-10
CCc1ccc(Sc2cc(C(=O)O)c3ccccc3n2)cc1,.,17,0,.,.
CCc1ccc2c(CN3CCc4cc(OC)c(OC)cc4C3)cc(=O)oc2c1,32*,-26,26,0,-18
CC1CCN(CCc2nc3cc(NC(=O)COc4ccccc4)ccc3n2C)CC1,59*,-21,0,-3,-31
Cc1cccc(-n2nnc(C(=O)NCc3ccccn3)c2N)c1,31*,-2,0,1,-7
Cc1ccc(-c2nn(Cc3ccccc3)cc2C(=O)NCC2CCCO2)cc1 (stereo unspecified),4,9,-2,-3,-12
Cc1ccc(NCc2ccccc2O)cc1,-17,-6,1,1,-16
N=C1/C(=C\c2coc3ccccc3c2=O)C(=O)N=C2SC(c3ccncc3)=NN12,17,-8,59*,5,2
N#Cc1cc2ccc(N3CCOCC3)cc2cc1C#N,13,13,0,13,69*
CN(CCC1CCOCC1)C(=O)c1cc(COc2c(F)cccc2F)on1,31*,2,1,2,3
Cc1ccc(NC(=O)Nc2nnc(SCC(=O)N(C(C)C)C(C)C)s2)cc1,.,14,.,.,.
Cc1nc2oc3ccccc3c(=O)c2c(=O)n1Cc1ccccc1,31*,-9,1,-1,-4
CC1CCN(S(=O)(=O)c2ccc3c(c2)oc(=O)n3CC(=O)N2CCCCC2)CC1,.,-3,2,.,.
Cc1cc(=O)oc2c(C)c(OCC(=O)Nc3cccnc3)ccc12,36*,-3,0,3,0
CC(=O)N(C)c1nnc(-c2ccccn2)s1,43*,1,-1,-3,13

# Compound activity deposited in PubChem BioAssay by National Center for Advancing Translational Sciences (NCATS).
